Screens as filed in PubChem.
FECH block: inhibitors of human ferrochelatase. P22830. purified FECH, Ni-mesoporphyrin absorbance 550 nm. calls only at 10 µM (by protocol). 3.3% of 20,000 active;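 active = enzyme reaction rate more than 3 SD below the solvent-only control wells on the same plate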;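 note: lower slope than DMSO wells means FECH inhibition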
Target sequence (P22830 whole entry, looked up): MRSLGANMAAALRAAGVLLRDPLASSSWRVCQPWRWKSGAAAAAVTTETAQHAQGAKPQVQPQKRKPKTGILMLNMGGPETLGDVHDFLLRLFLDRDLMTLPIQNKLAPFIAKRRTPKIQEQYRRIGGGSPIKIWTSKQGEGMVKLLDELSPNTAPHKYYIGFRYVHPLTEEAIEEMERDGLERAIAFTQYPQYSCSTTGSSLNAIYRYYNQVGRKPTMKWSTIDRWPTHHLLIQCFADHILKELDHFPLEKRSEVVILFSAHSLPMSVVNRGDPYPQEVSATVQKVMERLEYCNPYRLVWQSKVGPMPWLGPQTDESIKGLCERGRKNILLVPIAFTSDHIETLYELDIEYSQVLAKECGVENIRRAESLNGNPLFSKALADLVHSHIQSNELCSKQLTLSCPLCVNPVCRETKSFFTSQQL
Calls only; n = inactive; + = active, no number. Many of the other results were omitted from the sample, so hits are more common in it than they were.

SMILES	FECH block
CN(Cc1n[nH]c(=O)n1Cc1ccc(Cl)cc1Cl)S(C)(=O)=O	n
CCCCN(C)c1nc(Nc2ccc(Cl)cc2)c2cnn(-c3ccccc3)c2n1	n
Cc1ccccc1-c1cc(N2CCN(C(=O)NCC3CCCO3)CC2)ncn1 (stereo unspecified)	n
COc1ccc(Nc2cc(C)nc(Nc3ccc(NC(=O)Cc4ccccc4)cc3)n2)cc1	n
CCCC(=O)Nc1ccc(Sc2c(CCC)c(C)nc3ncnn23)cc1	+
CC1CCN(C(=O)c2[nH]cnc2C(=O)NCc2ccccc2)CC1	n
CCC1=C(c2ccc(OC)cc2)S(=O)(=O)N(CC(=O)Nc2ccc(F)cc2F)C1=O	n
CCc1nccn1CC(=O)Nc1cccc(C(=O)Nc2c(C)cccc2C)c1	n
CN(CCO)c1nc(Nc2ccccc2)c2cnn(-c3ccccc3)c2n1	n
COc1ccc(NC(=O)CSc2cc(N3CCCCC3)ncn2)cc1	n
COc1ccc(N2C(=O)CCS2(=O)=O)cc1S(=O)(=O)NCc1ccncc1	n
CC(c1cccc(-c2cccc3c(N)ccnc23)c1)N(C)C (stereo unspecified)	+
Cc1cc(C)n2nc(CN(C(=O)Cc3ccc(Cl)cc3)c3ccccc3)nc2n1	n
Cc1ccc(C)c(CN2CCCN(CC(=O)NC3CCCC3)S2(=O)=O)c1	n
O=C(CN1CCCN(Cc2ccccc2)S1(=O)=O)Nc1cccc(Cl)c1	n
Cc1cc(C)n2nc(CN(C(=O)c3ccccc3C)c3ccccc3)nc2n1	n
Cc1ccc(S(=O)(=O)NCCn2c(C(F)(F)F)nc3cccnc32)cc1C	n
CC(C)Cc1cc(C(=O)N(C)CC2Cc3ccccc3O2)no1 (stereo unspecified)	n
O=c1c2c(nc3nc(CNc4cccc(C(F)(F)F)c4)[nH]n13)CCC2	+
CCN1C(SCC(=O)Nc2cccc(Br)c2)=NS(=O)(=O)c2ccccc21	+
Cc1ccc(Cl)cc1NC(=O)CSc1ncnc2nc(N(C)C)sc12	n
CCc1ccccc1NC(=O)N1CCC(n2c(C)nc3cccnc32)CC1	n
Cc1cc(NC(=O)CC(C)(C)C)n(-c2ncnc3c2cnn3-c2cccc(Cl)c2)n1	n
COc1ccccc1-c1nc(CSc2nc(C(F)(F)F)cc(=O)[nH]2)c(C)o1	n
CCc1cc(Sc2ccc(NC(=O)COc3ccc(Cl)cc3)cc2)n2ncnc2n1	n
SMILES	FECH block
Cc1ccc(C(=O)Nc2nc3n(n2)C(c2ccc(Cl)cc2)C=C(c2ccccc2)N3)cc1 (stereo unspecified)	n
CNc1nc(C(=O)N2CCC(Cc3cccc(C(=O)O)c3)CC2)cs1	n
COc1cccc(N2C(=O)N(Cc3ccc(C(C)(C)C)cc3)c3ccccc3S2(=O)=O)c1	n
CCOc1ccccc1NC(=O)CN1C(=O)C=C(CC(=O)OC)Nc2ccccc21	n
COCC(=O)Nc1ccc2c(c1C)NC(=O)CC2c1cccc(Cl)c1Cl (stereo unspecified)	n
COC(=O)c1cc2n(n1)CCN(C(=O)c1ccc(S(C)(=O)=O)cc1)C2	n
Cc1ccc(NC(=O)CN2CCN(Cc3ccccc3C)S2(=O)=O)cc1	n
Cc1ccccc1CNC(=O)c1cccn1-c1nnc(N2CCCCC2)s1	n
CCc1cccc(C)c1NC(=O)CN1CCCN(Cc2cccc(C)c2)S1(=O)=O	+
CCCC(CCC)C(=O)Nc1cc(C)nn1-c1ncnc2c1cnn2-c1ccc(Cl)cc1	n
Cc1ccc(Cn2c(CCNC(=O)Nc3ccc(C)cc3Cl)nc3cccnc32)cc1	n
COc1cccc(-c2cc(N3CCN(S(=O)(=O)c4cc(OC)ccc4OC)CC3)ncn2)c1	+
Cc1ccc(Cl)cc1C(=O)N1CCC2(CC1)c1ccccc1[C@@H](N)[C@@H]2O	n
Cc1cnc(CN(C)CC(=O)Nc2cccc(F)c2C)[nH]1	+
Cc1ccc(NC(=O)CN2CCCN(Cc3ccccc3)S2(=O)=O)cc1	n
CN(Cc1ccccc1)Cc1cc(=O)n2[nH]c(-c3ccc(C(C)(C)C)cc3)nc2n1	n
COc1ccc(CN2CCCN(CC(=O)Nc3ccccc3F)S2(=O)=O)cc1	n
CCc1ccc(C(=O)N(Cc2ccc(F)cc2)C(CC)CO)s1 (stereo unspecified)	n
Cc1nccc(-c2cccc(-n3ccnc3-c3ccco3)c2)n1	n
Cc1ccccc1-c1nc2nc(CNc3ccccc3)cc(=O)n2[nH]1	+
COc1cc2c(cc1-c1nccn1-c1ccc3nc(CO)[nH]c3c1)CCC2	n
CCN(CC)c1nccc(-c2cc(C(=O)O)ccn2)n1	n
Cc1ccc(NCc2cc(=O)n3[nH]c(-c4ccc(C(C)(C)C)cc4)nc3n2)cc1Cl	n
O=C(O)C1Cc2nc[nH]c2CN1C(=O)CC12CC3CC(CC(C3)C1)C2 (stereo unspecified)	n
Cc1cc(C)cc(C(=O)Nc2cc(C)nn2-c2ncnc3c2cnn3-c2cccc(Cl)c2)c1	+
SMILES	FECH block
COc1cccc(NCc2nc3nc4c(c(=O)n3[nH]2)CCC4)c1	+
COCCN1CCC(CN2CCCC3(CCN(C(=O)N(C)C)C3)C2)CC1 (stereo unspecified)	n
COC(=O)c1cc(NC(=O)CN2c3ccc(F)cc3-c3ccccc3S2(=O)=O)cc(C(=O)OC)c1	+
Cc1cccc(C(=O)N(Cc2nc3nc(C)cc(C)n3n2)c2ccccc2)c1	+
COc1cccc(-c2cc(N3CCN(S(=O)(=O)c4ccc(Br)cc4)CC3)ncn2)c1	n
COc1ccc(CNc2nc3nc(CNc4ccccc4C)cc(=O)n3[nH]2)cc1	n
Cc1cc(C)cc(C(=O)Nc2cc(C)nn2-c2ncnc3c2cnn3-c2ccc(Cl)cc2)c1	n
C=CCn1cc(CN2CCCC2c2c(C)noc2C)c(C)n1 (stereo unspecified)	n
CC(C)(C)c1ccc(S(=O)(=O)NCCn2c(C(F)(F)F)nc3cccnc32)cc1	n
CC(C)(C)c1ccc(-c2nc3nc(CNc4cccc(C(F)(F)F)c4)cc(=O)n3[nH]2)cc1	n
CC(C)CNC(=O)c1nc[nH]c1C(=O)N1CCC(C)CC1	n
Oc1ccc(F)cc1CN(CCN1CCOCC1)Cc1ccco1	n
Cc1[nH]cnc1CSCCNC(=O)c1scc2c1CCCC2	n
COC(=O)c1cc(S(=O)(=O)N2CCCC2C(=O)Nc2cc(Cl)ccc2C)cn1C (stereo unspecified)	n
CCOC(=O)c1cc2ccsc2n1CC(=O)NCCCc1ccccc1	n
CCCc1ccc(S(=O)(=O)N2CCN(Cc3nc4cccnc4n3-c3ccccc3)CC2)cc1	n
CNCC(=O)Nc1cccc(NC(=O)Cc2ccccc2)c1	n
O=c1cc(CNc2ccc(F)cc2)nc2nc(NCc3ccc(F)cc3)[nH]n12	n
Cc1cccc(NCc2nc3nc(C)c(Cc4ccc(Cl)cc4)c(=O)n3[nH]2)c1C	+
COc1ccc(-c2ccc3nc(CO)[nH]c3c2)cc1Cl	n
O=C(NCCc1cccnc1)c1cn(-c2ccccc2)nn1	n
c1ccc(Nc2nc(N3CCOCC3)nc3c2cnn3-c2ccccc2)cc1	n
CCOc1ccc(CC(=O)Nc2cc(C)nn2-c2ncnc3c2cnn3-c2ccc(Cl)cc2)cc1	+
CNC(=O)c1[nH]cnc1C(=O)NCc1ccccc1	+
c1ccc2oc(-c3n[nH]c(C4CC4)n3)cc2c1	n
SMILES	FECH block
CC(C(=O)Nc1cccc(NC(=O)CCc2ccccc2)c1)N1CCCC1=O (stereo unspecified)	n
Cc1ccc(O)c(CN2CCN(C(=O)c3ccccc3)CC2)n1	n
Cc1ccc(S(=O)(=O)NCCn2c(C(F)(F)F)nc3cccnc32)c(C)c1	+
COc1ccc(CN2CCCN(Cc3ccc(C)cc3)S2(=O)=O)cc1	n
CCOC(=O)c1ccccc1NC(=O)Cn1c(=O)c2cnc(-c3ccccc3)nc2n(C)c1=O	n
CCC(CC)C(=O)N1CCc2c(c(C(=O)NCc3ccccc3)nn2C)C1	n
